In the supplement of paper PMC10849652:
The full data set covers some 8,800 targets. This sample favours those with a hit. About 0.5% of all pairs of compound and target were hits. A number with no mark means an inactive call.

What follows are targets tested with Cc1sc2c(c1C)C(c1ccc(Cl)cc1)=N[C@@H](CC(=O)OC(C)(C)C)c1nnc(C)n1-2 (assay: log2 fold change, soluble protein after heating vs DMSO (PISA); higher = thermal stabilisation; K562 lysate, 10 uM; active = over 0.2 and 3.5 SD of the protein, either way, in both replicates (recomputed)).
In short: (§1)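 A 30 min treatment with 10 μM compound was applied to crude K562 extract at 1 mg/mL protein in PBS pH 7.4 with 1 mM MgCl2. Heating for 3 min spanned 48°C-58°C, after which aliquots were pooled, adjusted to 0.5% NP-40 at 4°C and spun at 21,000xg for 90 min. TMTpro 16plex LC-MS/MS of the supernatant, with channel sums equalised, gave values recorded as log-two fold change in thermal stability against solvent controls, from duplicates.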

UniProt P33240, sequence (P33240 whole entry, looked up): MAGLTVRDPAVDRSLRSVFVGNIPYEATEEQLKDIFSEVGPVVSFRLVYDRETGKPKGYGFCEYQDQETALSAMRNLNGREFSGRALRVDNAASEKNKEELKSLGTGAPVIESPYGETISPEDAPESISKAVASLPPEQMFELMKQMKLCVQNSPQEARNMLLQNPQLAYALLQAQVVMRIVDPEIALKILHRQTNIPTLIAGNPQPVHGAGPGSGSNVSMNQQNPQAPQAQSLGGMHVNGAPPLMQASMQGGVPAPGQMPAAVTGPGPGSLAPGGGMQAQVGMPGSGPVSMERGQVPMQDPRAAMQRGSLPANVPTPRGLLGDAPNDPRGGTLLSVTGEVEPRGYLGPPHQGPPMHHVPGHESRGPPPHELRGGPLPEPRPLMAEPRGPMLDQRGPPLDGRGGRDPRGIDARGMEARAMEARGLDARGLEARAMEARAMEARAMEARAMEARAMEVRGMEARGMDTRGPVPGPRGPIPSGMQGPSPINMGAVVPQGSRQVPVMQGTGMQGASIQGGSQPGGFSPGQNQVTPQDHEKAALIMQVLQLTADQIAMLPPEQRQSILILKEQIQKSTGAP
UniProt Q9UBU7, sequence (Q9UBU7 whole entry, looked up): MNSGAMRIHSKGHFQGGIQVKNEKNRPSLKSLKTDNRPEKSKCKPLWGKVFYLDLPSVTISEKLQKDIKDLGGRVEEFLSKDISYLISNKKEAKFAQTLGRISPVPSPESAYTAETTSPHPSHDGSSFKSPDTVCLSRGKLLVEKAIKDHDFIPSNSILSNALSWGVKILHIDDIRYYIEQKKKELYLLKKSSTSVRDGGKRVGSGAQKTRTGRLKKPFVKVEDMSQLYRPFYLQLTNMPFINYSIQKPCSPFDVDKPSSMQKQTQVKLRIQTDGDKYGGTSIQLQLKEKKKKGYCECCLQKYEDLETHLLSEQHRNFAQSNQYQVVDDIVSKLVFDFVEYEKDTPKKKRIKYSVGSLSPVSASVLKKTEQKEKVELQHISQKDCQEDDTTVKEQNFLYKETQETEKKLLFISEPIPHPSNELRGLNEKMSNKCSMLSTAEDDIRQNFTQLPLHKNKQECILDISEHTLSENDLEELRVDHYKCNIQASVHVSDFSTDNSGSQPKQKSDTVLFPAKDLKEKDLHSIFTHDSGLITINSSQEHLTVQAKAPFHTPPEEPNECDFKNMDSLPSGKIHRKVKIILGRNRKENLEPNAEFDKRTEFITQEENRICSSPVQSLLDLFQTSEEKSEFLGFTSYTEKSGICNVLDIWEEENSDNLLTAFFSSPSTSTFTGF
UniProt P68400, sequence (P68400 whole entry, looked up): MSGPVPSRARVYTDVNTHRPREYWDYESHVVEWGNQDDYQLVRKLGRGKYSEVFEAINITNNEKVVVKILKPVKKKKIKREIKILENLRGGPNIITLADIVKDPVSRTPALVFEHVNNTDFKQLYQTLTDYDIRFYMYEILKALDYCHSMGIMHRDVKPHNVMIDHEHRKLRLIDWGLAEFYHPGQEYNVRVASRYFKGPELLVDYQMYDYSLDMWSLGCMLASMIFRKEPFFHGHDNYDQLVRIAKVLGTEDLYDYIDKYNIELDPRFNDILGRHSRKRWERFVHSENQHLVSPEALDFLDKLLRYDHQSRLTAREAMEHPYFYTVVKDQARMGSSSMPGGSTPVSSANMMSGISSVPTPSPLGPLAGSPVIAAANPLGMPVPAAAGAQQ
UniProt P26374, sequence (P26374 whole entry, looked up): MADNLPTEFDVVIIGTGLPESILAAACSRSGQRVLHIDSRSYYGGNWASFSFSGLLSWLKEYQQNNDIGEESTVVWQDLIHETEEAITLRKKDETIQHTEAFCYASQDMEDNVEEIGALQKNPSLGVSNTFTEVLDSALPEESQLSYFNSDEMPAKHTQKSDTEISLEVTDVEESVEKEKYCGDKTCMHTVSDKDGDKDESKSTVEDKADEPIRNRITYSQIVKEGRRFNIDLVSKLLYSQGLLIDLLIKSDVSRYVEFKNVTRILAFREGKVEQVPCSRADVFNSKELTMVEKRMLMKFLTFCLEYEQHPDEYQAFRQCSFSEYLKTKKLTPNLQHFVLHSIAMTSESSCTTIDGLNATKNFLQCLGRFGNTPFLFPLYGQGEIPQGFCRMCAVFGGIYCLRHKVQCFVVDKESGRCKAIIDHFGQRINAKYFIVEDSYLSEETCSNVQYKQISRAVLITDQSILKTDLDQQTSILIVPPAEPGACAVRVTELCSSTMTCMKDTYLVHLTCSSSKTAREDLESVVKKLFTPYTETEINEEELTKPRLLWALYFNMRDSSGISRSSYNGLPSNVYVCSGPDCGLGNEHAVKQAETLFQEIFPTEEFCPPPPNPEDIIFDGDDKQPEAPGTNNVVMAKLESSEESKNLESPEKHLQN
UniProt Q14019, sequence (Q14019 whole entry, looked up): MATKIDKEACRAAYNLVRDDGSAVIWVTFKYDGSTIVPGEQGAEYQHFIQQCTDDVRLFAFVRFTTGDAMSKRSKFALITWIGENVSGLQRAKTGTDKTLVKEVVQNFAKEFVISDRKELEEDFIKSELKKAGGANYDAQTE
UniProt Q86Y56, sequence (Q86Y56 whole entry, looked up): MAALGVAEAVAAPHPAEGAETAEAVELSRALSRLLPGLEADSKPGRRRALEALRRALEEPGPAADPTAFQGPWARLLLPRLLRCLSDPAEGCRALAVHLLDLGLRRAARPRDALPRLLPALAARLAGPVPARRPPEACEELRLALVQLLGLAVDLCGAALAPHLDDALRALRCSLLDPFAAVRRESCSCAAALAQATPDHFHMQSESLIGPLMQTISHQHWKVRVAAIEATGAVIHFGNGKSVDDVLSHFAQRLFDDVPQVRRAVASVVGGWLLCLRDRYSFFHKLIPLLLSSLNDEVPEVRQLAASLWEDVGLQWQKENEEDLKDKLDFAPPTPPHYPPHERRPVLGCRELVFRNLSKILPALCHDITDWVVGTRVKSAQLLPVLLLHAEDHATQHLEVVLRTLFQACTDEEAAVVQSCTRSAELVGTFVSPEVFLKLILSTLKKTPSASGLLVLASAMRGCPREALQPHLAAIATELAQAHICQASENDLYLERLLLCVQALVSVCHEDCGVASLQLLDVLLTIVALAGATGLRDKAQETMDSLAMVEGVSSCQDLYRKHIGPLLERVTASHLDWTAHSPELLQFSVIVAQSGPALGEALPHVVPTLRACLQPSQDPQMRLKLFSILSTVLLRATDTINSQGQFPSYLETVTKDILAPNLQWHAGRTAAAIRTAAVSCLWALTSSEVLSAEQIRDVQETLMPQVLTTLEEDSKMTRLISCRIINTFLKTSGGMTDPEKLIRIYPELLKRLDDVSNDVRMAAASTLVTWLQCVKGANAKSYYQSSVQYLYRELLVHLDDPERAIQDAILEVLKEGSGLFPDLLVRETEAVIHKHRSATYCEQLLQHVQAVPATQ
UniProt O95628, sequence (O95628 whole entry, looked up): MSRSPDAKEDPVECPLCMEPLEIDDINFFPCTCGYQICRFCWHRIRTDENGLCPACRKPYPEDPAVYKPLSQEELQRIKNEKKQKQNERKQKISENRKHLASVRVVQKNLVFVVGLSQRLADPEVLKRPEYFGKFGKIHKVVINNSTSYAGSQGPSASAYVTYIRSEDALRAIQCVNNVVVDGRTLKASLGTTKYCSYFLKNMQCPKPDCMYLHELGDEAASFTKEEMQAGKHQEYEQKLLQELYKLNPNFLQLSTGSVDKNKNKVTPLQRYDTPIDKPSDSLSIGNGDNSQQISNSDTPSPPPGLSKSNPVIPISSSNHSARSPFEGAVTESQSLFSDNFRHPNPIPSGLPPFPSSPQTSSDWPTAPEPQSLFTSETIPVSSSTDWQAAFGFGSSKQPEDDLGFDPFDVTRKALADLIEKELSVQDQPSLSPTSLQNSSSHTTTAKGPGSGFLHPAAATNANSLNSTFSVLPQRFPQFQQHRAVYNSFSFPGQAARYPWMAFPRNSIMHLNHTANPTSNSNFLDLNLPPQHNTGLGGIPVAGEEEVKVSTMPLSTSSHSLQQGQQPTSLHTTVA
UniProt O15247, sequence (O15247 whole entry, looked up): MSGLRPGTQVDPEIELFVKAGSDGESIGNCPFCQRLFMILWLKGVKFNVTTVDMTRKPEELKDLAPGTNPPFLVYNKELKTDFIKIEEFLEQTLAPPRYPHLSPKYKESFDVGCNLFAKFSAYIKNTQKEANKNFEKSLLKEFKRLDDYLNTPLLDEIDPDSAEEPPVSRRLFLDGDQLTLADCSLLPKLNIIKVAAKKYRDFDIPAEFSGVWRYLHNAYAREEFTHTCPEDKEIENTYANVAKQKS
UniProt P61923, sequence (P61923 whole entry, looked up): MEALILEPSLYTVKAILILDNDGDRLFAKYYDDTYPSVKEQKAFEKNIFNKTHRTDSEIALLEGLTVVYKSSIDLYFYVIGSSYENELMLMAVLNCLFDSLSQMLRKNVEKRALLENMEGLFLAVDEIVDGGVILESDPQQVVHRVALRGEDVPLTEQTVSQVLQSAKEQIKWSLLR
UniProt P61024, sequence (P61024 whole entry, looked up): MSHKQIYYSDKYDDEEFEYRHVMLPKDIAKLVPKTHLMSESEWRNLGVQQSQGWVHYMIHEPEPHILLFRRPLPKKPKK
UniProt Q96KP4, sequence (Q96KP4 whole entry, looked up): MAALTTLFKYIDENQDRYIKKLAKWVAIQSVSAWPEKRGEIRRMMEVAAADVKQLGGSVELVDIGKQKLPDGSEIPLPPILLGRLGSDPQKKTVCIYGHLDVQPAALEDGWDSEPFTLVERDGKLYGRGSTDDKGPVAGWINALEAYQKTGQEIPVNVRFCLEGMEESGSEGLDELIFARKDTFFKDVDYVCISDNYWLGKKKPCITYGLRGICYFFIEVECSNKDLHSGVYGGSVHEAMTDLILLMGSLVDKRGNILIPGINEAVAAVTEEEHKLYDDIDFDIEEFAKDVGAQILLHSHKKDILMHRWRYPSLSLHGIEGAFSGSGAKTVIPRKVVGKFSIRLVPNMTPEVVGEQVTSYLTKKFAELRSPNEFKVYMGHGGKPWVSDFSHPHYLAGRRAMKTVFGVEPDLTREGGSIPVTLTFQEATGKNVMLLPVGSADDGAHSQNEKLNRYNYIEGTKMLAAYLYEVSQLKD

Target | log2 fold change
DNAAF5 (UniProt Q86Y56) | 0.016
CSTF2 (UniProt P33240) | -0.032
CLUH (UniProt O75153) | -0.02
CKM (UniProt P06732) | -0.169
DDB2 (UniProt Q92466) | -0.027
DIAPH3 (UniProt Q9NSV4) | 0.099
DCTN1 (UniProt Q14203) | 0
CSNK2A1 (UniProt P68400) | 0.034
CTPS1 (UniProt P17812) | -0.014
DNAJC5 (UniProt Q9H3Z4) | 0.009
CKS1B (UniProt P61024) | 0.108
COTL1 (UniProt Q14019) | 0.031
DDX54 isoform 2 (UniProt Q8TDD1) | 0.052
CNOT4 isoform 6 (UniProt O95628) | 0.051
CLPB isoform 2 (UniProt Q9H078) | 0.094
CNDP2 (UniProt Q96KP4) | -0.006
CLIC2 (UniProt O15247) | 0.017
CHEK1 (UniProt O14757) | -0.04
CWC22 (UniProt Q9HCG8) | 0.079
CTPS2 (UniProt Q9NRF8) | 0.004
CNIH4 (UniProt Q9P003) | 0.11
CIB1 (UniProt Q99828) | 0.023
COG7 (UniProt P83436) | -0.034
DBF4 (UniProt Q9UBU7) | 0.113
DCP2 (UniProt Q8IU60) | 0.026
CHML (UniProt P26374) | 0.016
COPZ1 isoform 4 (UniProt P61923) | 0.057
COL6A5 (UniProt A8TX70) | -0.061
DCUN1D4 isoform 3 (UniProt Q92564) | -0.139

These targets were tested with c1ccc([C@@H]2C[C@H]2NC2CCNCC2)cc1 in the same assay as above.
In short: as §1

Target | log2 fold change
DNAAF5 (UniProt Q86Y56) | 0.064
CSTF2 (UniProt P33240) | 0.01
CLUH (UniProt O75153) | -0.058
CKM (UniProt P06732) | 0
DDB2 (UniProt Q92466) | 0.006
DIAPH3 (UniProt Q9NSV4) | 0.195
DCTN1 (UniProt Q14203) | 0.034
CSNK2A1 (UniProt P68400) | 0.005
CTPS1 (UniProt P17812) | 0.023
DNAJC5 (UniProt Q9H3Z4) | -0.308
CKS1B (UniProt P61024) | 0.194
COTL1 (UniProt Q14019) | 0.064
DDX54 isoform 2 (UniProt Q8TDD1) | 0.008
CNOT4 isoform 6 (UniProt O95628) | -0.004
CLPB isoform 2 (UniProt Q9H078) | 0.079
CNDP2 (UniProt Q96KP4) | -0.145
CLIC2 (UniProt O15247) | 0.029
CHEK1 (UniProt O14757) | 0
CWC22 (UniProt Q9HCG8) | 0.237
CTPS2 (UniProt Q9NRF8) | 0
CIB1 (UniProt Q99828) | 0.03
COG7 (UniProt P83436) | 0.012
DBF4 (UniProt Q9UBU7) | 0.078
DCP2 (UniProt Q8IU60) | 0.048
CHML (UniProt P26374) | -0.03
COPZ1 isoform 4 (UniProt P61923) | 0.096
COL6A5 (UniProt A8TX70) | -0.545
DCUN1D4 isoform 3 (UniProt Q92564) | 0.055
